Structures are written as SMILES. Among all 360,000 compounds or so, about 2,700 (0.75%) were called active. This excerpt belongs to a sample that is enriched for actives. A number with no mark means an inactive call. Cut-off read from the data, not from the text of the source: active = inhibition above about 4.5%; inactive = the rest.

By inhibition is commonly meant the change of the read-out against control, counted positive when it falls.

The test system of the assay is Methionine sulfoxide reductase A (Bos taurus). Briefly: inhibition of methionine sulfoxide reductase A – biochemical, absorbance, bovine, HTS, primary screen (AID 651718).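 Note: 0% = vehicle wells with enzyme and 100% = reference inhibitor wells.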 The settings on record: purified bovine MsrA, absorbance read-out; at 15.5 µM; active compounds read high.
For the compound `CCc1nc2ccc(C(=O)N3CCN(c4cccc(Cl)c4)CC3)cc2nc1CC`, the inhibition is 0.35%.

`O=C(COC(=O)CCC(=O)c1cccs1)NCc1ccco1`: the inhibition was -1.07%.

As for `COC(=O)c1cc2c(c3c4cc(F)ccc4n(S(=O)(=O)c4ccccc4)c13)C(=O)N(Cc1ccccc1OC)C2`, the inhibition is 1.35%. To `CC(C)(C)NC(=O)CSc1nnc(NC(=O)CCc2ccccc2)s1` belongs 0.59%; to `COc1cc(OC)cc(C(=O)NCCSCc2ccc(Cl)cc2)c1`, -2.11%; to `COc1ccc(/C=C(/NC(=O)c2ccco2)C(=O)Nc2ccc(C(C)=O)cc2)cc1`, 6.24% (active). The same measure for `Oc1cccc(CCc2ccccn2)c1`: -1%; for `O=C(N[C@H](C(=O)N1CCC[C@H]1C(=O)NCCc1ccccc1Cl)c1ccccc1)c1ccccc1`: -1.55%. Turning to `CCN(CC)CCn1c(N)c(S(=O)(=O)c2ccccc2)c2nc3ccccc3nc21`, the inhibition was 0.85%.

`CN(C)S(=O)(=O)c1cccc(NC(=S)N/N=C/C(=O)c2ccccc2)c1`: the inhibition was 1.15%. To `N#Cc1cccc(C(=O)NCC2CCN(C(=O)C(=O)c3cc4ccccc4o3)CC2)c1` belongs 1.67%.

For the compound `Cc1cc(C)nc(NC2=NCC(=O)N2c2ccc(Cl)cc2)n1`, the inhibition was 3.92%. The same measure for `COc1cc(/C=N/NC(=S)Nc2cccnc2)cc(OC)c1O`: 4.5%; for `O=C(Nc1cccc(F)c1)c1coc(=O)c(Br)c1`: 5.37% (active); for `COC(=O)Cc1nnn2c1[C@H](C)[C@@H](OC)c1cc(Br)ccc1-2`: 0.56%. The same measure for `COC(=O)c1c(-c2ccc(OC)cc2)c2c(c3c4cc(OC)ccc4n(S(=O)(=O)c4ccc(F)cc4)c13)C(=O)N(C)C2`: 1.35%. The same measure for `CCN(CC)c1ccc(/C=N/NC(=O)CNC(=O)c2cccnc2)cc1`: 4.63% (active). For the compound `CN1/C(=C\C=C2\N=C(c3ccc(F)cc3)OC2=O)C(C)(C)c2ccccc21`, the inhibition is 0.34%. For `Cc1cccc2cc(C#N)c(N3CCCC3)nc12`, the inhibition was 7.71% (active). The same measure for `COc1ccccc1CCn1cnc(-c2ccccc2)c1C(C)C`: 0%. `Cc1ccc(C(=O)N2CCCc3ccccc32)c(Cl)c1`: the inhibition is -0.31%. On to `C=CCOc1ccc(C2/C(=C(\O)c3c(C)[nH]c(C(=O)OC)c3C)C(=O)C(=O)N2CCN(C)C)cc1` (stereo not given), for which the inhibition was 1.79%. The same measure for `CC1(C)C/C(=N/Nc2ccc([N+](=O)[O-])cc2[N+](=O)[O-])C(C)(C)O1`: -0.53%. To `COc1ccc(C2C(C(C)=O)=C(O)C(=O)N2CCc2c[nH]c3ccccc23)cc1` (stereo not given) belongs 2.78%. The same measure for `CCOC(=O)C(C)n1cnc2scc(-c3ccc(C)c(C)c3)c2c1=O` (stereo not given): 8.45% (active); for `C/C(=N\Nc1ccc(S(N)(=O)=O)cc1[N+](=O)[O-])c1cccs1`: 4.74% (active); for `Cc1ccc(C(=O)Nc2c(C#N)c(C)c(C)n2Cc2ccccc2)cc1`: -0.41%. `O=c1c(F)cn(C2CCCO2)c(=O)n1Cc1ccccc1Cl` (stereo not given): the inhibition is 0.2%. Consider `CCc1nnc(NC(=O)/C=C/c2ccc(C)o2)s1`, for which the inhibition is 5.52% (active). To `COC(=O)Cc1nnn2c1[C@H](C)[C@H](c1ccccc1Br)OCC2` belongs 0.32%.

For the compound `COc1ccccc1Oc1ccc(N/C=C2/CCCC2=O)cc1`, the inhibition is 1.18%. To `CC(C)C[C@H]1CN([C@@H](Cc2ccccc2)CN2CCC[C@@H]2CN2C(=O)C(=O)NC[C@@H]2Cc2ccc(O)cc2)C(=O)C(=O)N1CCc1ccccc1` belongs -0.32%.

For the compound `CSCc1nnc(NC(=O)c2ccc(S(=O)(=O)N3CCCCC3C)cc2)o1` (stereo not given), the inhibition was -0.31%.

Consider `Cc1nc2ccccc2n1C(=O)N1CCOCC1`, for which the inhibition was -0.3%. Turning to `COC(=O)C1=C(C)N(Cc2cccc(C(F)(F)F)c2)C(=NCc2ccccc2)NC1c1ccccc1C(F)(F)F` (stereo not given), the inhibition was -1.24%.

As to `C[C@H]1[C@H](c2ccccc2)Oc2cc(Br)ccc2S(=O)(=O)N1Cc1cccc(F)c1`, the inhibition was -0.62%.

Take `COc1cccc(-c2cc(CNC(=O)[C@@H](Cc3ccccc3)NC(=O)[C@H]3O[C@@H](n4cnc(C(N)=O)n4)[C@H](O)[C@@H]3O)no2)c1`: the inhibition is -0.49%. To `Cc1ccc(N2CCN(C3=NC(=O)/C(=C\c4cccs4)S3)CC2)cc1` belongs 5.14% (active); to `O=C(/C=C/c1ccco1)NC(=S)N1CCCCC1`, 2.5%; to `O=C(NN=Cc1ccco1)C(=O)Nc1ccc(Cl)c([N+](=O)[O-])c1`, -0.74%. To `CN[C@H]1C[C@H]2c3[nH]c4c(-c5ccccc5)cccc4c3CCN2C(=O)[C@H]1[C@H](C)O` belongs 0.9%; to `C=CCN1C(=O)N(Cc2ccccc2)c2ccccc2S1(=O)=O`, 3.26%.

In the case of `CCOc1cccc(NC(=O)Cn2nc(-c3ccc4c(c3)OCCO4)ccc2=O)c1`, the inhibition is -0.18%.

As to `COC(=O)C1=C(C)N(Cc2ccc(C(F)(F)F)cc2)C(=NCc2ccc(C(F)(F)F)cc2)NC1c1cccc(Cl)c1` (stereo not given), the inhibition is -2.13%.

Take `CC(C)(C)C(c1nc2ccccc2[nH]1)n1c(Cc2csc3ccccc23)nc2ccccc21` (stereo not given): the inhibition was -0.41%.

As for `Cc1ccc(/C=N/NC(=S)NC2CCCCC2)o1`, the inhibition is 4.73% (active). Regarding `CCN(C(=O)CSc1nnc(-c2ccncc2)o1)c1ccccc1`, the inhibition was -1.04%. The same measure for `CC(C(=O)NC1CCCC1)N1CCN(S(=O)(=O)c2ccccc2Cl)CC1` (stereo not given): -0.92%; for `CCN(CC)CCCC(C)n1c2nc(=O)[nH]c(=O)c-2nc2cc(Cl)ccc21` (stereo not given): 14.4% (active); for `COc1cccc(C2/C(=C(/O)c3ccc(F)cc3)C(=O)C(=O)N2CCN(C)C)c1` (stereo not given): 2.59%.

As to `Nc1[nH]c(C(=O)c2ccccc2)c(-c2ccc(Cl)cc2Cl)c1C(=O)c1ccccc1`, the inhibition is -0.16%. To `O=C(O)CC1S/C(=N\N=C/c2ccccc2O)N(c2ccc(O)cc2)C1=O` (stereo not given) belongs 4.57% (active); to `O=C(Cc1ccccc1)Nc1cccc(C(=O)N/N=C/c2ccco2)c1`, 2.33%. Turning to `CC1CC(=NNC(=O)C2COc3ccccc3O2)CC(C)(C)C1` (stereo not given), the inhibition was -0.12%. The same measure for `CC(C)CC(CC(C)C)=NNC(=O)c1ccc(CSc2nncn2C)cc1`: -0.77%. The same measure for `CN1CCCc2nc(-c3ccccc3)ccc21`: -0.16%; for `C=CCN=C1NC(c2cccc(C(F)(F)F)c2)C(C(=O)OC)=C(C)N1C` (stereo not given): -0.08%; for `COc1ccc(C2/C(=C(/O)c3ccccc3)C(=O)C(=O)N2C)c(OC)c1` (stereo not given): 4.89% (active).

Consider `CCN(CC)CC1(O)CCN(C(=O)c2ccc(Cl)c(Cl)c2)CC1`, for which the inhibition was -0.14%. To `CN(CCO)c1ccc(/C=N/Nc2nncc3ccccc23)cc1` belongs 2.64%; to `COc1ccc(/C=C(\C#N)C(=O)ONC2=NCCCCC2)cc1`, 1.44%. The same measure for `COc1ccccc1-c1cnn2c(N3CCOCC3)cc(C)nc12`: 1.96%. The same measure for `Cc1ccc(NC(=O)/C(=C\c2ccccc2)NC(=O)c2ccco2)cc1`: 1.7%; for `C(=N/Nc1cc(N2CCOCC2)nc(N2CCOCC2)n1)/c1ccccc1`: 5.01% (active). In the case of `CC(=NNC(=O)c1ccc2nc[nH]c2c1)c1ccc(Br)cc1`, the inhibition is -0.04%. The same measure for `Cc1[nH]nc2c1C(c1ccc(Br)cc1)NC2=O` (stereo not given): 0.64%; for `O=C(N/N=C/c1ccc(Br)o1)c1cncc(Br)c1`: 4.63% (active); for `Fc1ccccc1/C=N/Nc1cc(N2CCCCC2)ncn1`: 1.96%. Take `CCCCCCCCN1C(=O)[C@@H](CC(=O)NCc2ccc(C)o2)C[C@@]2(C(=O)OC)C1=C[C@H](C(C)(C)C)O[C@@H]2C`: the inhibition is -0.4%. To `CC1(C)CC(=O)C/C(=N\NC(=O)c2cccs2)C1` belongs 0.04%. The same measure for `COc1ccc(/C=C(\NC(=O)c2ccccc2)C(=O)NCCN2CCOCC2)cc1OC`: 2.05%; for `CC(=O)c1ccc(N2CCN(C(=O)c3ccc4nc[nH]c4c3)CC2)cc1`: 4.75% (active); for `Cc1cc(C)cc(OCC(=O)NNC(=O)c2cc3ccccc3oc2=O)c1`: 0.25%. On to `N/C(=N\OS(=O)(=O)c1cccc([N+](=O)[O-])c1)c1ccncc1`, for which the inhibition is -0.51%. To `CNC[C@H](CC1CCCCC1)NC[C@H](NCCC1CCCC1)[C@H](C)O` belongs 0.32%; to `CCC(Cc1ccccc1)NS(=O)(=O)c1ccc2c(c1)NC(=O)CS2` (stereo not given), -0.21%; to `COCCN(CCOC)S(=O)(=O)NC[C@H]1O[C@@H](n2cnc3c(N)ncnc32)[C@H](O)[C@@H]1O`, -0.9%. To `CC(=O)c1sc2nc(SCC(=O)N3CCCCC3)[nH]c(=O)c2c1C` belongs 6.38% (active). The same measure for `O=C(O)C(CCc1ccccn1)c1ccccc1` (stereo not given): -0.84%; for `CN1C(=O)C(CC(=O)Nc2ccccc2)S/C1=N/c1nccs1` (stereo not given): 1.53%; for `O=C(Cn1nnc(-c2ccccc2)n1)N/N=C/c1ccc(-c2ccc(Cl)cc2)o1`: 1.47%. `COc1ccc(C(=O)Nc2c(N)nc(SCC(=O)N3CCC(C)CC3)[nH]c2=O)cc1OC`: the inhibition is -1.43%. To `CC(=O)Nc1cccc(OCC(=O)/C=C2\N(C)c3ccccc3C2(C)C)c1` belongs 3.18%; to `COc1ccccc1C1=CC(=O)C[C@H](c2ccc(F)cc2)C1`, 1.16%. `Cc1cc(C(=O)NNC(=S)NC(C)c2ccccc2)cs1` (stereo not given): the inhibition was 0.13%.

For the origin of these results see PubChem BioAssay AID651718 (The Scripps Research Institute Molecular Screening Center, 2012).
